Outcome and AC50 data for 17 compounds are collected here from PubChem BioAssay (EPA / NIEHS).

Results filed as inconclusive are left out. Activity calls are given as the source filed them. How the source made its calls, unless noted: active means hit-call score of the fitted dose curve at least 0.9, where 1 is the maximum; inactive means score below 0.9.

The nature of experiment [1]: ATG_TCF_b_cat_CIS: Attagene CIS-FACTORIAL HepG2 Assay for human T-Cell-Factor with beta-catenin (TCF/b-cat) (AID 2282965). The following applies: HepG2 TCF/beta-catenin cis-reporter transcription, actives raise or lower the signal. The method, boiled down:
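HepG2 cells transiently transfected with cis-promoter-driven multiplexed reporter units; reporter mRNA measured 24 h after dosing by RT-PCR, FAM labelling, HpaI digestion and capillary electrophoresis. Bidirectional fitting relative to DMSO baseline.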

The nature of experiment [2]: ATG_TAL_CIS: Attagene CIS-FACTORIAL HepG2 Assay for human TAL Basal Promoter (AID 2282966).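 Further: background control endpoint measuring basal TAL promoter reporter mRNA not a specific factor.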 Particulars: HepG2 Attagene cis-factorial TAL promoter reporter; actives raise or lower the signal. Put shortly:
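Fluorescence of labelled reporter cDNA fragments, resolved by capillary electrophoresis, gave the readout. Human HepG2 liver cells carried transiently transfected cis-element reporter units and were treated for 24 hours; activity was fitted bidirectionally against DMSO.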

A short description of experiment [3]: ATG_TGFb_CIS: Attagene CIS-FACTORIAL HepG2 Assay for human Transforming Growth Factor (TGF) (AID 2282967). The following applies: HepG2 Attagene CIS TGFb reporter, mRNA transcription; actives raise or lower the signal. The method, boiled down:
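Endogenous TGFB1-linked transcription factor activity read as reporter mRNA via RT-PCR and capillary electrophoresis, 24 h after dosing transiently transfected HepG2 cells. Gain or loss of signal fitted relative to DMSO.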

A short description of experiment [4]: ATG_VDRE_CIS: Attagene CIS-FACTORIAL HepG2 Assay for human Vitamin D Receptor Element (VDRE) (AID 2282968). Particulars: HepG2 VDRE cis-reporter transcription, actives raise or lower the signal. Put shortly: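 Cell-based multiplexed reporter format in human liver HepG2 cells, 24 h post-dose. Fluorescence from capillary electrophoresis of reporter cDNA gives the signal, with DMSO as negative control and baseline.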

For experiment [5], the target named is Estrogen receptor (Homo sapiens) (UniProt P03372). Put plainly: ATG_ERa_TRANS: Attagene TRANS-FACTORIAL HepG2 Assay for human Estrogen Receptor alpha (ERa) (AID 2282970; active means hit-call score of the fitted dose curve at least 0.9, where 1 is the maximum). The following applies: HepG2 Attagene TRANS ERa GAL4 reporter, mRNA. Put shortly:
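Human liver HepG2, transient transfection of multiple GAL4-UAS reporter units; TRANS format (exogenous NR-Gal4 chimera). 24 h dosing. Readout: reporter mRNA, RT-PCR, 6-FAM primer extension, HpaI digest, capillary electrophoresis. Positive direction vs DMSO.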

In experiment [6] the target is Steroid hormone receptor ERR1 (Homo sapiens) (UniProt P11474). Description: ATG_ERRa_TRANS: Attagene TRANS-FACTORIAL HepG2 Assay for human Estrogen-Related Receptor alpha (ERRa) (AID 2282971; active means hit-call score of the fitted dose curve at least 0.9, where 1 is the maximum). Particulars: HepG2 Attagene TRANS reporter, ERRa transactivation. The method, boiled down: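 Reporter transcript induction was quantified by RT-PCR and capillary electrophoresis of FAM-labelled, HpaI-cut products after 24 h treatment of HepG2 cells carrying transiently transfected GAL4-UAS reporter units and an exogenous ERRa-Gal4 fusion; activity scored as increase over DMSO.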

For experiment [7], the target named is X-box-binding protein 1 (Homo sapiens) (UniProt P17861). Description: ATG_Xbp1_CIS: Attagene CIS-FACTORIAL HepG2 Assay for human X-box Binding Protein 1 (XBP1) (AID 2282972). Particulars: HepG2 XBP1 cis-element reporter, Attagene multiplex; actives raise or lower the signal. Put shortly:
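HepG2 cells transiently transfected with multiple cis-element reporter units report endogenous TF activity; 24 h exposure, then reporter mRNA measured by RT-PCR, 6-FAM labelling, HpaI digestion and capillary electrophoresis. Bidirectional fitting versus DMSO.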

Experiment [8] is described as follows: ATG_M_19_TRANS: Attagene TRANS-FACTORIAL HepG2 Assay for M19 Transcription Factor (Internal Marker) (AID 2282974; active means hit-call score of the fitted dose curve at least 0.9, where 1 is the maximum). Particulars: HepG2 Attagene TRANS-FACTORIAL M19 internal marker reporter. The method, boiled down: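 Fluorescence of 6-FAM-labelled reporter cDNA fragments, separated by capillary electrophoresis, served as the readout. These derived from HepG2 cells carrying transfected GAL4-UAS reporter units after 24 h dosing, with DMSO as negative control.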

Experiment [9] concerns the target Nuclear receptor subfamily 1 group I member 3 (Homo sapiens) (UniProt Q14994). Put plainly: ATG_CAR_TRANS: Attagene TRANS-FACTORIAL HepG2 Assay for human Constitutive Androstane Receptor (CAR) (AID 2282969; active means hit-call score of the fitted dose curve at least 0.9, where 1 is the maximum;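 further: activators raise reporter mRNA above DMSO so AC50 marks induction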). Particulars: HepG2 Attagene TRANS-FACTORIAL CAR reporter. Put shortly: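 HepG2 cells transiently transfected with GAL4-UAS reporter units; TRANS format reads activity of exogenous chimeric NR-Gal4 protein. After 24 h dosing, reporter mRNA quantified by RT-PCR, 6-FAM labelling and capillary electrophoresis; gain of signal fitted against DMSO.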

Experiment [10] has as its target Androgen receptor (Homo sapiens) (UniProt P10275). Put plainly: ATG_AR_TRANS: Attagene TRANS-FACTORIAL HepG2 Assay for human Androgen Receptor (AR) (AID 2282973; active means hit-call score of the fitted dose curve at least 0.9, where 1 is the maximum). The following applies: HepG2 Attagene TRANS-FACTORIAL AR reporter transcription. The procedure:
ATG_TRANS is a cell-based, multiplexed-readout assay that uses HepG2, a human liver cell line, with measurements taken at 24 hours after chemical dosing in a 24-well plate.ATG_AR_TRANS is one of 30 assay component(s) measured or calculated from the ATG_TRANS assay. It is designed to make measurements of mRNA induction, a form of inducible reporter, as detected with fluorescence intensity signals by Reverse transcription polymerase chain reaction (RT-PCR) and Capillary electrophoresis technology.Data from the assay component ATG_AR_TRANS was analyzed into 1 assay endpoint. This assay endpoint, ATG_AR_TRANS, was analyzed in the positive analysis fitting direction relative to DMSO as the negative control and baseline of activity. Using a type of inducible reporter, measures of mRNA for gain-of-signal activity can be used to understand the reporter gene at the transcription factor-level as they relate to the gene AR. Furthermore, this assay endpoint can be referred to as a primary readout, because this assay has produced multiple assay endpoints where this one serves a reporter gene function. To generalize the intended target to other relatable targets, this assay endpoint is annotated to the nuclear receptor intended target family, where the subfamily is steroidal.
Human liver HepG2 cells are transiently transfected with multiple reporter transcription units (MRTUs) in 6-well plates using FuGene 6 reagent (Roche; 3 ml FuGene/1 mg DNA). The MRTU constructs are regulated by a cis-regulating element (promoter). […] A major difference between the CIS and TRANS system is that in CIS activities of endogenous TFs are measured, whereas the TRANS assay evaluates changes in activities of exogenous, chimeric NR-Gal4 proteins. […] At the end of 24 hour incubation, total RNA was isolated using TriZol reagent (Invitrogen). The isolated RNA is then reverse-transcribed using oligo(dT) primer and Mo-MLV reverse transcriptase (Invitrogen) with DNAse I (Ambion) treatment for 30 min. The one-tenth of the produced cDNA was amplified by PCR using Taq DNA polymerase (Invitrogen) and two reporter sequence-specific primers. The PCR products were fluorescently labeled by primer extension with 6-arboxyfluorescein (6-FAM) 5'-labeled reporter sequence-specific primer (2 min at 95 C, 20 s at 68 C and 10 min at 72 C) and these products were digested with 5U of HpaI (New England Biolabs) for 2h at 37 C. The fragments were purified using Qiaquick PCR columns (Qiagen), analyzed on an ABI 3130xL genetic analyzer (Applied Biosystems) with peak positions identified by using a set of X-rhodamine (ROX)-labeled MapMarker1000 molecular weight standards (BioVentures). The raw capillary electrophoresis data was processed using Attagraph software (Attagene).

Chain of Steroid hormone receptor ERR1 (Homo sapiens) (P11474 whole entry, looked up, the tested form may be a part): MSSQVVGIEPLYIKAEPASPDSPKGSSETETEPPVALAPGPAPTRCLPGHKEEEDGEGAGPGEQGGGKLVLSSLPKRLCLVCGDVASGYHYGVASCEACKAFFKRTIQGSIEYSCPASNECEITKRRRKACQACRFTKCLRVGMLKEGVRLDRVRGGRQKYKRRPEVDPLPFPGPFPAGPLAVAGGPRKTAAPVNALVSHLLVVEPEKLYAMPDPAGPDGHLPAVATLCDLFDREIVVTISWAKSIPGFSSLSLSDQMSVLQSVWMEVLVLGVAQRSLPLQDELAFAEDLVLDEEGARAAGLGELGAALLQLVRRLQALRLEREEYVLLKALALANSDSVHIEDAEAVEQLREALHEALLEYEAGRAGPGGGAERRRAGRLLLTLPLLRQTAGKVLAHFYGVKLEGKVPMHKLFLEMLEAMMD
Chain of X-box-binding protein 1 (Homo sapiens) (P17861 whole entry, looked up): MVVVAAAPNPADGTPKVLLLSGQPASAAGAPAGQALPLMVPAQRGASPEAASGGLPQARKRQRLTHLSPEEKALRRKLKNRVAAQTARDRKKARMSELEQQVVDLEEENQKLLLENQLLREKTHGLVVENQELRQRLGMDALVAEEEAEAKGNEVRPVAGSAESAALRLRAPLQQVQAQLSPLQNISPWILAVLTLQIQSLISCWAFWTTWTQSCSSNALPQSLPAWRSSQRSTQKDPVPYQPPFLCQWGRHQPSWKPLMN
Chain of Estrogen receptor (Homo sapiens) (P03372 whole entry, looked up, the tested form may be a part): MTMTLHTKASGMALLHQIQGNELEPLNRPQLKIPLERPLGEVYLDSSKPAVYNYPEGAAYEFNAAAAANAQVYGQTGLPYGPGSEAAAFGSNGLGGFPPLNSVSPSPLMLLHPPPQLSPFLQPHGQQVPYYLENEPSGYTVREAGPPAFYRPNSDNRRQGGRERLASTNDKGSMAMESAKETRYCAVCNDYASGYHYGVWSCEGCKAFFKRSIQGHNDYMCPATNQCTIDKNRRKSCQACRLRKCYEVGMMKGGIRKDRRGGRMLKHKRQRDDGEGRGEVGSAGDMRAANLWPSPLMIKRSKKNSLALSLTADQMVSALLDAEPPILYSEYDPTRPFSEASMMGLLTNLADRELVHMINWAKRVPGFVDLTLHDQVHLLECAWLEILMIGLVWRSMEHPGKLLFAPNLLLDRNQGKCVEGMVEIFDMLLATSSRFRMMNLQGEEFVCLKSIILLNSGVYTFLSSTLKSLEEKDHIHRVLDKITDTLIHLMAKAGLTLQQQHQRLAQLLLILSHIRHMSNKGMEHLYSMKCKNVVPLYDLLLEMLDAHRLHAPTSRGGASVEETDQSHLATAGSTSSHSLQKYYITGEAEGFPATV
Chain of Nuclear receptor subfamily 1 group I member 3 (Homo sapiens) (Q14994 whole entry, looked up, the tested form may be a part): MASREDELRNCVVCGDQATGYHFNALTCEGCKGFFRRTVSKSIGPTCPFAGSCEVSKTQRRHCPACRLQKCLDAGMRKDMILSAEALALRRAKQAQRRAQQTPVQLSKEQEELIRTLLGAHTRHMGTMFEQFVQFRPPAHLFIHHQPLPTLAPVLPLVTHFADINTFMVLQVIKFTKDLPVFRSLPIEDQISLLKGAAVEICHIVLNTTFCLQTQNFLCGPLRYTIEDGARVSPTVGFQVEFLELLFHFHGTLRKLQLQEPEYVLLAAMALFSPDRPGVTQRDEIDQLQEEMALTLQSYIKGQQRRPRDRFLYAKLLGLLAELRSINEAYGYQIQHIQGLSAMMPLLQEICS
Chain of Androgen receptor (Homo sapiens) (P10275 whole entry, looked up): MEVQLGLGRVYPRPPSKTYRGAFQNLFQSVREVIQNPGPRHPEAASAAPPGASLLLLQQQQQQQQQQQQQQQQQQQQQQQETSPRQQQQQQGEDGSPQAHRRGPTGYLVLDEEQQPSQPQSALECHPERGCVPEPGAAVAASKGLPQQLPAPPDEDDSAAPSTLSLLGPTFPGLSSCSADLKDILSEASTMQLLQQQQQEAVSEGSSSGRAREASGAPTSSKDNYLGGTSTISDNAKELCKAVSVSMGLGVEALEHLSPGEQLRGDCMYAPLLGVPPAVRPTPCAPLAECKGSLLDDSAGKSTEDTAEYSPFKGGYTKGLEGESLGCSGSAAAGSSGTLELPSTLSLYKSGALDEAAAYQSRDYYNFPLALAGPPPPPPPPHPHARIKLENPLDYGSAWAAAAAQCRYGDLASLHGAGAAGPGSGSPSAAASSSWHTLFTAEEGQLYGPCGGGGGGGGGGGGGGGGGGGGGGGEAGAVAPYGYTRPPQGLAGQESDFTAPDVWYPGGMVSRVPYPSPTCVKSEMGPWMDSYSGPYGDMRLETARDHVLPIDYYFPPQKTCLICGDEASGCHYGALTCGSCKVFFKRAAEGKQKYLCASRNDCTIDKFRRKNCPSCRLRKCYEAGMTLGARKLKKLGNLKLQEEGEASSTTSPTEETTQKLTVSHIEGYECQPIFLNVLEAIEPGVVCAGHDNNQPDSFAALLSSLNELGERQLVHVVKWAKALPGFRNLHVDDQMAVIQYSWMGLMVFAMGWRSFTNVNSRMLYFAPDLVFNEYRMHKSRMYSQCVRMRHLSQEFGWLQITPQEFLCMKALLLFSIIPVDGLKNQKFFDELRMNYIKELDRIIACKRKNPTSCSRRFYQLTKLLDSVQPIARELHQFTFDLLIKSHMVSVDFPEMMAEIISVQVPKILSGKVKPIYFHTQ

On to `COc1cc(Cl)c(OC)cc1Cl`, for which the outcome in [1], in experiment [2], in experiment [3], in [4], in experiment [5] and in experiment [6] was inactive. For the same compound, the compound was classed as inactive in [7] and in [8].

For `O=C1C2CC=CCC2C(=O)N1SC(Cl)(Cl)Cl` (stereo unspecified), the result in [1], in experiment [2], in [3], in [4], in experiment [5] and in experiment [6] was inactive. Besides, the outcome in experiment [7] and in experiment [8] was inactive.

For the compound `CCC(C)n1c(=O)[nH]c(C)c(Br)c1=O` (stereo unspecified), the compound was called inactive in [1], in experiment [2], in experiment [3], in experiment [4], in experiment [5] and in experiment [6]. In addition, the result in experiment [7] and in experiment [8] was inactive.

The AC50 is the midpoint of the concentration-response curve, whichever way the signal moves. As for `Cc1cc(C)nc(Nc2ccccc2)n1`, the compound was called inactive in experiment [1], in experiment [2], in experiment [3], in experiment [5], in experiment [6] and in [7]. Moreover, in experiment [4], the AC50 was 14.9 µM (active).

Regarding `CCCCC(O)(Cn1cncn1)c1ccc(Cl)cc1Cl` (stereo unspecified), the result in [1], in [2], in experiment [3] and in experiment [7] was inactive. Besides, the results for the AC50 in experiment [4] and in [5] were 23.6 µM (active) and 16.9 µM (active), respectively.

With `CCSC(=O)N1CCCCCC1`, the call in experiment [1], in experiment [2], in experiment [3], in experiment [4], in experiment [5] and in [6] was inactive. For the same compound, the result in [7] and in experiment [8] was inactive.

Take `COC(=O)NS(=O)(=O)c1ccc(N)cc1`: the result in [1], in [2], in experiment [3], in experiment [4], in experiment [9] and in experiment [6] was inactive. In experiment [7], the outcome was inactive.

Consider `COC(=O)c1c(C(F)F)nc(C(F)(F)F)c(C2=NCCS2)c1CC(C)C`, for which the outcome in experiment [1], in experiment [2], in [3], in experiment [6], in [7] and in [8] was inactive. For the same compound, the AC50 in experiment [4] was 0.879 µM (active); in experiment [5], 19.6 µM (active).

Turning to `CC(C)Nc1nc(Cl)nc(NC(C)C)n1`, the outcome in experiment [1], in experiment [2], in experiment [3], in [4], in experiment [5] and in [6] was inactive. In experiment [7], the result was inactive.

Take `Cc1c(COC(=O)[C@@H]2[C@H](/C=C(\Cl)C(F)(F)F)C2(C)C)cccc1-c1ccccc1`: the result in experiment [1], in [2], in experiment [3], in [9], in experiment [7] and in experiment [8] was inactive. Further, the figures for the concentration at half-maximal activity (AC50) in experiment [4] and in experiment [5] were 12.6 µM (active) and 14.9 µM (active), respectively.

As to `N#Cc1c[nH]cc1-c1cccc2c1OC(F)(F)O2`, the compound was classed as inactive in experiment [1], in experiment [2], in experiment [3], in [6] and in experiment [8]. For the same compound, the AC50 in experiment [4] is 17.5 µM (active); in experiment [5], 2.84 µM (active); in experiment [7], 4.63 µM (active).

Regarding `COP(=S)(OC)Oc1ccc([N+](=O)[O-])c(C)c1`, the call in experiment [1], in experiment [2], in experiment [3], in experiment [6] and in experiment [8] was inactive. The results for the concentration at half-maximal activity (AC50) in experiment [4], in [5] and in [7] were 34.1 µM (active), 17.9 µM (active) and 50 µM (active), respectively.

For `CC1(C)C(C(=O)OC(C#N)c2cccc(Oc3ccccc3)c2)C1(C)C` (stereo unspecified), the compound was classed as inactive in experiment [1], in experiment [2], in experiment [3] and in experiment [7]. The figures for the AC50 in experiment [4] and in experiment [5] were 6.46 µM (active) and 21.3 µM (active), respectively.

`CCOP(=S)(OCC)Oc1nc(Cl)n(C(C)C)n1`: the result in experiment [1], in [2], in experiment [3] and in experiment [7] was inactive. In addition, the AC50 in experiment [4] was 5.61 µM (active); in experiment [5], 29.9 µM (active).

On to `C=C(C)CN(CC)c1c([N+](=O)[O-])cc(C(F)(F)F)cc1[N+](=O)[O-]`, for which the outcome in experiment [1], in experiment [2], in experiment [3], in experiment [6], in experiment [7] and in [8] was inactive. For the same compound, the values for the half-maximal activity concentration (AC50) in experiment [4] and in [5] were 25.1 µM (active) and 30.7 µM (active), respectively.

As to `COP(=O)(OC)O/C(C)=C/C(=O)N(C)C`, the outcome in experiment [1], in experiment [2], in experiment [3], in experiment [4], in experiment [5] and in experiment [7] was inactive.

Turning to `CCCCOCN(C(=O)CCl)c1c(CC)cccc1CC`, the compound was called inactive in experiment [1], in [2], in experiment [3], in [5], in experiment [6] and in experiment [7]. The compound was called inactive in experiment [10] and in experiment [8]. Further, in experiment [4], the AC50 is 0.5 µM (active).
